Test results published in PubChem BioAssay AID1259415 (National Center for Advancing Translational Sciences (NCATS), 2018).
In all, about 410,000 compounds went through this assay and about 18,000 (4.4%) were called active. Another 7% or so got no clear call; they are omitted. Shown is part of a subset that was picked to be rich in actives. Unmarked numbers belong to inactive results. No stated cut-off is given here; in the data, active means activity change below about -60%; inconclusive means no clear call, values can overlap the other calls; inactive means above about -39%.
On the % scale 0 is the no-effect control and ±100 the full control effect.

Experiment: qHTS Assay for inhibitors of the human cytomegalovirus (HCMV)
Conditions: HFF cells, HCMV-luciferase reporter, 72 h; at 57.5 µM; active compounds read low
Summary of the method: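 Cell-based, HFFs, 1000 cells/well, 16 h 37C; cpds in DMSO + HCMV-luc, MOI 1 PFU/cell; 72 h 37C; OneGlo luminescence after 5 min RT; norm. to buffer vs Salinomycin 10uM.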
Work on Cn1nnc2c(N3CCN(c4ccccc4)CC3)ncnc21 yielded an activity change, negative = inhibition of -1.12%.
With COc1ccc(N2CCN(c3cc(C)nc4nncn34)CC2)cc1 the activity change, negative = inhibition was -72.4% (active).
In the case of COc1ccc(NC(=O)c2cc3cc(C)ccc3n2C)cc1, the activity change, negative = inhibition is reported as 5.58%.
With CCOC(=O)CSc1ncc(-c2cccc(Cl)c2)cn1 the activity change, negative = inhibition was 23.7%.
In the case of CCOc1ccc(CNCc2c(C(=O)O)c(C)n(Cc3cccc(OC)c3)c2C)cc1OC, the activity change, negative = inhibition is reported as -14.2%.
For Cn1c(CNC(=O)c2ccco2)nnc1SCC(=O)N1CCN(c2ccccc2)CC1, the activity change, negative = inhibition was 9.34%.
In the case of CCOC(=O)CNc1nc(Cl)nc(Nc2ccc(OC)cc2OC)n1, the activity change, negative = inhibition is reported as -6.89%.
With FC(F)(F)c1nnc2c3ccccc3c(Cl)nn12 the activity change, negative = inhibition was -86.4% (active).
With Cn1c(SCC(=O)Nc2cccc(O)c2)nnc1-c1ccc(S(=O)(=O)N2CCOCC2)cc1 the activity change, negative = inhibition was -70.3% (active).
Cc1nn(CCOc2ccccc2)c(=O)n1-c1ccccc1F gave an activity change, negative = inhibition of 69.3%.
With Cc1ccc(C(=O)N/N=C\c2cc(Br)c(Br)o2)cn1 the activity change, negative = inhibition was -32.6%.
COc1cccc(C(=O)Nc2ccc3oc(-c4ccc5ccccc5c4)nc3c2)c1 showed an activity change, negative = inhibition of 12.9%.
Compound CCC(C(=O)Nc1cccc(Cl)c1C)n1nc(-c2ccc(C)cc2)ccc1=O (stereo unspecified) has an activity change, negative = inhibition of 12.4%.
Cc1nc(N2CCOCC2)c2c(C(=O)NCc3cccc(Cl)c3)c(C)oc2n1 showed an activity change, negative = inhibition of -10.3%.
With Cc1cccnc1C(NC(=O)C1CCN(Cc2ccc(Cl)c(Cl)c2)CC1)c1ccc(Cl)cc1 (stereo unspecified) the activity change, negative = inhibition was -88.1% (active).
COCC(C)N=CC1=C(O)CC(C)(C)CC1=O (stereo unspecified) gave an activity change, negative = inhibition of 36.9%.
With CC(C)C(C)(C#N)NC(=O)CSc1nncn1-c1ccccc1 (stereo unspecified) the activity change, negative = inhibition was -23%.
In the case of CCSc1ccccc1C(=O)NCc1ccc(OC)cc1, the activity change, negative = inhibition is reported as -19.4%.
For COc1ccc(C(=O)/C=C/c2cccnc2)c(OC)c1, the activity change, negative = inhibition was -71.6% (active).
With Cc1nc2ccc(S(=O)(=O)N(CC(=O)Nc3ccc(F)cc3)Cc3ccccc3)cc2s1 the activity change, negative = inhibition was -20.3%.
For COc1ccc(OC)c2sc(N3CCN(C(=O)C4COc5ccccc5O4)CC3)nc12 (stereo unspecified), the activity change, negative = inhibition was -1.41%.
Work on CCOc1ccc(CNC(=O)c2cc(-c3ccc(Cl)s3)nc3ccccc23)cc1 yielded an activity change, negative = inhibition of 1.58%.
With CCOc1cc(C2C(C(=O)OC)=C(C)NC3=C2C(=O)c2ccccc23)ccc1O (stereo unspecified) the activity change, negative = inhibition was -8.78%.
CC(C)=C1N(S(=O)(=O)C(F)(F)F)CCC12CN(C)c1ccccc12 (stereo unspecified) showed an activity change, negative = inhibition of -18.4%.
Cc1ccc(NC(=O)NNC(=O)c2sccc2-n2cccc2)cc1 gave an activity change, negative = inhibition of -19%.
Work on Cc1ccccc1NC(=O)Cn1c(=O)n(CC2CCC(C(=O)NCCc3ccccc3)CC2)c(=O)c2ccccc21 (stereo unspecified) yielded an activity change, negative = inhibition of 16.2%.
In the case of CCOC(=O)CC1(NC(=O)c2cc(COc3cncc(Cl)c3)on2)CCCCC1, the activity change, negative = inhibition is reported as -73.4% (active).
With Cc1nc2ccccc2cc1OCc1ccc(F)cc1 the activity change, negative = inhibition was -82.9% (active).
Work on Cn1c(=O)c(C(=O)O)nn(-c2ccccc2)c1=O yielded an activity change, negative = inhibition of -0.182%.
With COc1ccc(NC(=O)C2CCCN(S(=O)(=O)c3cccc4nonc34)C2)cc1Cl (stereo unspecified) the activity change, negative = inhibition was -11.9%.
For Cc1cc(C)c(C)c(S(=O)(=O)N[C@@H](C)C(=O)OC(C)C(=O)NC(N)=O)c1C (stereo partly specified), the activity change, negative = inhibition was -14.5%.
For Cc1cccc(OCCCC(=O)Nc2sc3c(c2C(N)=O)CCC(C)C3)c1 (stereo unspecified), the activity change, negative = inhibition was -6.01%.
With Cc1ccc(C)c(Cn2c(=O)n(CCC(=O)NCc3ccc4c(c3)OCO4)c(=O)c3sccc32)c1 the activity change, negative = inhibition was -25.1%.
Compound CC1CCN(S(=O)(=O)c2ccc3c(ccn3CCC(=O)NCc3ccc(N(C)C)cc3)c2)CC1 has an activity change, negative = inhibition of 5.8%.
For CCOC(=O)c1c(CN2CCOCC2)n(-c2ccccc2)c2ccc(O)cc12, the activity change, negative = inhibition was -73% (active).
CCC(C)NCC(=O)Nc1ccc([N+](=O)[O-])cc1C(=O)Nc1ccccc1F (stereo unspecified) showed an activity change, negative = inhibition of 20.4%.
Cc1ccc(O)c(NC(=O)c2cc(-c3ccc(F)cc3)no2)c1 gave an activity change, negative = inhibition of -17.5%.
CCCCOc1ccc(Cn2c(=O)oc3ccc(C)cc32)cc1OC showed an activity change, negative = inhibition of -4.31%.
Work on Cc1ccc(NC(=O)c2oc3ccccc3c2NC(=O)Cc2cccs2)cc1 yielded an activity change, negative = inhibition of 14.9%.
For Cc1cccc(N2CCN(C(=O)CCn3c(=O)c4cccn4c4cccnc43)CC2C)c1 (stereo unspecified), the activity change, negative = inhibition was 15%.
Cc1cc(C)cc(NC(=O)Cn2nc(N3CCN(c4ccccc4)CC3)ccc2=O)c1 gave an activity change, negative = inhibition of -10.6%.
